# Screening results deposited in PubChem by National Center for Advancing Translational Sciences (NCATS).
# Akt phos inh – inhibitors of Akt phosphorylation; 360,000 tested, 0.32% active; AID 651550; activity change, % for hits at 50 µM; Neuro2A IGF-stimulated pAkt S473 HTRF, 20 min; stronger effect = lower value; in the data active means activity change below about -80%; inconclusive means mostly about -51% to -80%
#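 Single-point screen (50 µM final compound) in Neuro2A cells stimulated 20 min with 6 nM IGF at 37 deg C. After lysis, Ser473-phosphorylated Akt read by HTRF (ex 330 nm, em 615/665 nm) as the 665/615 ratio.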
# KCNH2 3.1 block – blocks the human KCNH2 3.1 channel isoform; activity change, % (tested at about 1.8 µM); 340,000 tested, 0.95% active; AID 720553; U2OS KCNH2 3.1, thallium flux FluxOr; stronger effect = lower value;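 active means maximum activity change below -70%; inconclusive means maximum activity change from -70% to -50%; inactive means maximum activity change above -50%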;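 further: thallium influx rate constant from kinetic fluorescence after stimulation buffer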
#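 U2OS cells transduced with KCNH2 3.1 mutant virus (1.77 x 10^8 /mL, 4 h), plated overnight at 37 C, loaded 45 min with FluxOr dye plus Red40 quencher. Thallium flux rate constant from kinetic reads after stimulation buffer, normalised to controls.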
# RXFP1 antag – blocks the human relaxin receptor RXFP1; AID 1259400; Q9HBX9; 350,000 tested, 0.59% active; HEK293-RXFP1, relaxin-stimulated cAMP HTRF, 30 min; stronger effect = lower value; activity change, negative = inhibition, % at 57.5 µM;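 active means activity change of -60% or lower, but not beyond a set lower limit; inconclusive means change between -60% and -40%, or beyond the set limit; inactive means change above -40%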
# Target sequence (Q9HBX9 whole entry, looked up): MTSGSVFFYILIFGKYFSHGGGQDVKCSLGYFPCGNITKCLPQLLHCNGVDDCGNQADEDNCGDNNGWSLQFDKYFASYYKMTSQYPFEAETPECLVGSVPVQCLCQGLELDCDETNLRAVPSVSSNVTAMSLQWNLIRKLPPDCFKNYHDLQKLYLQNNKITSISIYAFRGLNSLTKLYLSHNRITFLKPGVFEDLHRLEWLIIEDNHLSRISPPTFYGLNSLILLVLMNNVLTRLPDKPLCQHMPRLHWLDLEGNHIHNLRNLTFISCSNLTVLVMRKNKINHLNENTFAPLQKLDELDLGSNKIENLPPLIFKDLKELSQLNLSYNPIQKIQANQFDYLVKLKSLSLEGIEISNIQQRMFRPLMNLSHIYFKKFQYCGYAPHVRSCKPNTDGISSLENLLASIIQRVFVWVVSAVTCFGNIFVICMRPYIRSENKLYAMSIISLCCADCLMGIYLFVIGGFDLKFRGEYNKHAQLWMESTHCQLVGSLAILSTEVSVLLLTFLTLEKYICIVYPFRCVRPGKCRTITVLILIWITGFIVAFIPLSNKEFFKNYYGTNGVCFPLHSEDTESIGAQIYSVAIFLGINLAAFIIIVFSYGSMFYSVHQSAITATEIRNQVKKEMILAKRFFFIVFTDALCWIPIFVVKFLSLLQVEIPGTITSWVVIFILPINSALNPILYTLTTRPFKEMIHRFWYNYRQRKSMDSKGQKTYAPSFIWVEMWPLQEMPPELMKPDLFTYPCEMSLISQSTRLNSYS
# RXFP1 agonist – activates the human relaxin receptor RXFP1 | Q9HBX9 | HEK293T-RXFP1 cAMP TR-FRET, 30 min; response scale: percent of porcine relaxin response, buffer zero | Potency, µM (titrated, usually from 57.5 µM), for inactives: at the highest dose activation, most hits filed as activators | 370,000 tested, 0.3% active | AID 2676; active means well fitted activation curve with a large enough effect; inconclusive means small, poorly fitted or top-dose-only effect; further: potency means the concentration at half of the fitted maximal effect; nearly all actives have a fitted effect of over 60% in size
#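 cAMP rise read by TR-FRET after 30 min, 37C compound exposure (up to 58 uM) in RXFP1-transfected HEK293 cells with Ro 20174 present. EC50 from Hill-equation fits, with 29 nM porcine relaxin as 100% and buffer as basal.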
# KCNH2 WT inh – blocks the wildtype human KCNH2 potassium channel. activity change, % at 1.84 µM. Q12809. U2OS, BacMam KCNH2, thallium flux FluxOr; stronger effect = lower value. 340,000 tested, 0.37% active;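 active means maximum activity change below -70%; inconclusive means maximum activity change between -70% and -50%; inactive means maximum activity change above -50%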
#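 U2OS cells were transduced with wild-type KCNH2 virus (2.03 x 10^8 / mL) for 4 h at room temperature, then cultured overnight at 37 C. Thallium flux was read with FluxOr dye. Rate constants were normalized to DMSO controls.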
# * hit, by the source's call; i = inactive; ? = inconclusive; · = no result shown. In the library only some 1.7% were active in any assay of this set; here they are far more common. On the % scale 0 is the no-effect control and ±100 the full control effect.
SMILES,Akt phos inh,KCNH2 3.1 block,RXFP1 antag,RXFP1 agonist,KCNH2 WT inh
OCC1(Cc2ccccc2)CCN(CCCC2CCCC2)CC1,i,-75*,-2,0%,-35
COc1ccc(CCNC(=O)/C=C/c2ccc(C)cc2)cc1OC,i,-89*,-3,-3%,-1
O=C(COc1ccccc1)NCC(=O)NC1CCCCC1,i,11,-18,1%,-2
COc1ccc(OCC(=O)NNC(=O)CCc2ccccc2)cc1,i,17,-8,11%,-5
Cc1cc(C)cc(OCC(=O)NNC(=S)NC(=O)C2CC2)c1,i,-70*,4,1%,-7
FC(F)(F)c1ccc(N2CCN(c3ncnc4c3nnn4Cc3ccccc3)CC2)nc1,-86%*,-5,-10,-2%,0
CC1(C)CC(O)CC(C)(C)N1CC(O)COCc1ccccc1 (stereo not drawn),i,-81*,2,-1%,3
CS(=O)(=O)N1CCC(C(=O)NCc2ccc(F)cc2)CC1,i,-10,10,2%,·
CCCN1CCC(N(CCc2ccccc2)Cc2ccccc2)CC1,i,-75*,-6,-1%,-20
CCCN(CC(=O)Nc1ccc(F)c(F)c1F)C(=O)C1CC(=O)N(Cc2ccccc2)C1 (stereo not drawn),i,1,3,2%,-8
CCOC(=O)C1(CCOc2ccccc2)CCN(Cc2ccncc2)CC1,i,5,-8,0%,10
CCOC(=O)c1c(NC(=O)CSc2nnnn2-c2ccccc2)sc2c1CC(C)(C)NC2(C)C,i,-41,0,-1%,10
CC(C)c1ccc(CNc2ccc(N3CCOCC3)cc2)cc1,i,-175*,-7,-3%,-131*
CCOc1ccc(Cn2c(-c3ccc(OCC)c(OC)c3)nc3ccccc32)cc1OC,·,·,6,28%,·
Cc1c(C=O)c2ccccc2n1CC(=O)NCc1ccccc1,i,35,0,-2%,-2
COc1cccc(NC(=O)CN2CCN(CC(=O)Nc3ccc(F)cc3)CC2)c1,i,-85*,-13,-3%,-38
COc1ccc(-c2ccc(CN3C(C)C(=O)N(Cc4cn(CC5CCCCC5)nn4)CCS3(=O)=O)cc2)cc1 (stereo not drawn),i,-13,1,·,-8
COC(=O)c1[nH]c2cc(OC)ccc2c1NC(=O)CCN1CCN(c2ccccc2)CC1,i,-44,-1,0%,12
COc1ccccc1S(=O)(=O)Cc1ccc(C(=O)N2CCN(c3cccc(Cl)c3)CC2)o1,i,-2,?,0%,1
CC(=O)NC(O)C(=O)c1ccccc1 (stereo not drawn),-109%*,11,-1,1%,5
CN(Cc1ccccc1O)CC1CCCN(CCc2ccc(Cl)cc2)C1 (stereo not drawn),i,-86*,-1,0%,1
COc1cccc(OCC(O)CN2CCN(c3ccc(Cl)cc3)CC2)c1 (stereo not drawn),i,-34,-2,0%,35
Cc1ccc(C(C)C)c(OCC(=O)Nc2ccc3c(c2)nc(CCN2CCCCC2)n3C)c1,i,-47,-61*,5%,48
CCOC(=O)C1=C(C)NC(SCC(=O)O)=C(C#N)C1c1ccco1 (stereo not drawn),i,3,-3,-1%,-36
N#CC1(Cc2ccccc2)c2ccccc2C=CN1C(=O)c1ccccc1 (stereo not drawn),i,6,-9,2%,5
SMILES,Akt phos inh,KCNH2 3.1 block,RXFP1 antag,RXFP1 agonist,KCNH2 WT inh
CCCCn1c(N)c(N(CCOC)C(=O)COC(=O)COc2c(C)cc(C)cc2C)c(=O)[nH]c1=O,i,1,2,1%,-9
CC1CCc2c(sc3nc(CN4CCN(S(=O)(=O)c5ccccc5[N+](=O)[O-])CC4)[nH]c(=O)c23)C1 (stereo not drawn),i,-73*,0,-2%,-12
COc1ccc(CN2CCC(C(=O)c3ccc(Cl)cc3)CC2)cc1,i,-97*,-5,0%,-110*
O=C1N=c2ccccc2=C1c1[nH]c(=S)[nH]c1O,i,-3,-13,-1%,10
Cc1c(/C=N/NC(=O)c2cc(C(C)(C)C)[nH]n2)c2ccccc2n1C,i,7,2,0%,17
CCn1c(SCc2ccc(C)cc2)nnc1C1CCN(S(=O)(=O)c2ccc(OC)cc2)CC1,-130%*,-8,-5,1%,4
CC1CCc2sc(C(=O)Nc3nnc(SCc4ccc(F)cc4)s3)cc2C1 (stereo not drawn),-85%*,-3,-5,1%,1
CC(C)c1ccc(OCC(=O)Nc2cccc(C(=O)Nc3ccccc3C(=O)O)c2)cc1,i,6,-66*,0%,6
N#CC(C#N)=C1C=C2C=C(N3CCCCC3)CCC2CC1 (stereo not drawn),i,-89*,-11,1%,?
CCOC(=O)N1CCN(C(=O)c2cnc(Nc3ccccc3OC)c3ccccc23)CC1,i,-193*,17,2%,2
CCN1CCN(c2ccc(S(=O)(=O)N3CCOCC3)cc2NC(=O)CCOc2ccccc2)CC1,i,2,5,0%,6
COc1ccc(CCN2CC(C(=O)NCC(c3ccccc3)N(C)C)CC2=O)cc1OC (stereo not drawn),i,-7,-90*,·,5
OCC1(CCc2ccccc2)CCN(Cc2cc(F)ccc2-n2cccn2)CC1,i,-99*,1,-1%,-28
CCOC(=O)N1CCC(=NNc2ncc(C(F)(F)F)cc2Cl)CC1,i,6,-8,4%,-4
Cc1ccc(C2c3[nH]c4ccccc4c3C[C@H]3C(=O)N(c4ccccc4C(=O)NCCCN4CCOCC4)C(=O)N23)cc1 (stereo partly drawn),i,-24,·,1%,-4
CCN(CC)C1=CC2=CC(=C(C#N)C#N)CCC2CC1 (stereo not drawn),i,-97*,-1,7%,-50
Cc1ccc(S(=O)(=O)NCCC(=O)NC(C)CCc2ccccc2)cc1 (stereo not drawn),i,-4,-62*,0%,1
CC(NCc1cccc(OCc2ccccc2)c1)C(O)c1ccccc1 (stereo not drawn),i,-148*,-1,0%,22
CN(C)c1ccc(C(C#N)c2ccc(Cl)cc2)nn1 (stereo not drawn),i,?,1,2%,-9
COc1ccc(C(=O)Nc2ccc(-c3n[nH]c(=S)o3)cc2)cc1OC,i,-12,2,9%,-1
COCc1ccc(CN2CCC(C(=O)Nc3cccc(-c4cscn4)c3)CC2)o1,i,-2,?,1%,7
Cc1cccc(CN2CCN(CC(C)C)C(CCO)C2)n1 (stereo not drawn),i,7,-2,3%,-3
CC(=O)NC(Cc1ccccc1)Cc1ccccc1,i,-11,3,0%,-15
